# In the supplement of paper PMC4466140:
# Legend:
# Assay in all cases: SPOT peptide array binding signal intensity (averaged, normalized) (arbitrary units (background-subtracted, floor 0; scale differs between SH3 domains)); higher = stronger binding of the SH3 domain to the peptide
# [1] = target: AgAbp1
# In short: (§1)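 E. coli BL21(DE3) was used to express GST-fused SH3 domains from four yeast species, which were then purified on glutathione Sepharose. These were incubated at 10 μg/ml in TBS-based blocking buffer overnight at 4°C on cellulose membranes carrying synthetic 15-mer peptides, in which cysteines were replaced by serines. Binding signal is the replicate average of normalized, background-subtracted spot intensity, in arbitrary units that differ between domains.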
# [2] = target: AgBbc1
# In short: as §1
# [3] = target: AgBem1-D1
# In short: as §1
# [4] = target: AgBzz1-D1
# In short: as §1
# [5] = target: AgBzz1-D2
# In short: as §1
# [6] = target: AgCyk3
# In short: as §1
# [7] = target: AgFus1
# In short: as §1
# [8] = target: AgHof1
# In short: as §1
# [9] = target: AgHse1
# In short: as §1
# [10] = target: AgLsb1
# In short: as §1
# [11] = target: AgLsb4
# In short: as §1
# [12] = target: AgMyo5
# In short: as §1
# [13] = target: AgNbp2
# In short: as §1
# [14] = target: AgRvs167
# In short: as §1
# [15] = target: AgSho1
# In short: as §1
# [16] = target: AgSla1-D1-D2
# In short: as §1
# [17] = target: AgSla1-D3
# In short: as §1
# [18] = target: CaAbp1-D1
# In short: as §1
# [19] = target: CaAbp1-D2
# In short: as §1
# [20] = target: CaBbc1
# In short: as §1
# [21] = target: CaBem1-D1
# In short: as §1
# [22] = target: CaBzz1-D1
# In short: as §1
# [23] = target: CaBzz1-D2
# In short: as §1
# [24] = target: CaCyk3
# In short: as §1
# [25] = target: CaFus1
# In short: as §1
# [26] = target: CaHof1
# In short: as §1
# [27] = target: CaHse1
# In short: as §1
# [28] = target: CaLsb1
# In short: as §1
# [29] = target: CaLsb4
# In short: as §1
# [30] = target: CaMyo5
# In short: as §1
# [31] = target: CaNbp2
# In short: as §1
# [32] = target: CaRvs167
# In short: as §1
# [33] = target: CaRvs167-3
# In short: as §1
# [34] = target: CaSho1
# In short: as §1
# [35] = target: CaSla1-D1-D2
# In short: as §1
# [36] = target: CaSla1-D3
# In short: as §1
# [37] = target: ScAbp1
# In short: as §1
# [38] = target: ScBbc1
# In short: as §1
# [39] = target: ScBem1-D1
# In short: as §1
# [40] = target: ScBzz1-D1
# In short: as §1
# [41] = target: ScBzz1-D2
# In short: as §1
# [42] = target: ScCyk3
# In short: as §1
# [43] = target: ScFus1
# In short: as §1
# [44] = target: ScHof1
# In short: as §1
# [45] = target: ScHse1
# In short: as §1
# [46] = target: ScLsb1
# In short: as §1
# [47] = target: ScLsb2
# In short: as §1
# [48] = target: ScLsb3
# In short: as §1
# [49] = target: ScLsb4
# In short: as §1
# [50] = target: ScMyo3
# In short: as §1
# [51] = target: ScMyo5
# In short: as §1
# [52] = target: ScNbp2
# In short: as §1
# [53] = target: ScPex13
# In short: as §1
# [54] = target: ScRvs167
# In short: as §1
# [55] = target: ScSho1
# In short: as §1
# [56] = target: ScSla1-D1-D2
# In short: as §1
# [57] = target: ScSla1-D3
# In short: as §1
# [58] = target: SpAbp1-D1
# In short: as §1
# [59] = target: SpBbc1
# In short: as §1
# [60] = target: SpBzz1-D1
# In short: as §1
# [61] = target: SpBzz1-D2
# In short: as §1
# [62] = target: SpCyk3
# In short: as §1
# [63] = target: SpHof1
# In short: as §1
# [64] = target: SpHof1-2
# In short: as §1
# [65] = target: SpHof1-3
# In short: as §1
# [66] = target: SpHse1
# In short: as §1
# [67] = target: SpLsb1
# In short: as §1
# [68] = target: SpLsb4
# In short: as §1
# [69] = target: SpMyo1
# In short: as §1
# [70] = target: SpNbp2
# In short: as §1
# [71] = target: SpPex13
# In short: as §1
# [72] = target: SpRvs167
# In short: as §1
# [73] = target: SpSla1-D1-D2
# In short: as §1
# [74] = target: SpSla1-D3
# In short: as §1
binder,measurement,setting,value
TIRRRAPLSLLESHT,SPOT peptide array binding signal intensity,[1],77
same,SPOT peptide array binding signal intensity,[2],20
same,SPOT peptide array binding signal intensity,[3],46.5
same,SPOT peptide array binding signal intensity,[4],46
same,SPOT peptide array binding signal intensity,[5],39
same,SPOT peptide array binding signal intensity,[6],1
same,SPOT peptide array binding signal intensity,[7],895
same,SPOT peptide array binding signal intensity,[8],47
same,SPOT peptide array binding signal intensity,[9],730
same,SPOT peptide array binding signal intensity,[10],3.5
same,SPOT peptide array binding signal intensity,[11],99.5
same,SPOT peptide array binding signal intensity,[12],≤ 0
same,SPOT peptide array binding signal intensity,[13],397
same,SPOT peptide array binding signal intensity,[14],3
same,SPOT peptide array binding signal intensity,[15],36
same,SPOT peptide array binding signal intensity,[16],32
same,SPOT peptide array binding signal intensity,[17],11.5
same,SPOT peptide array binding signal intensity,[18],475
same,SPOT peptide array binding signal intensity,[19],324
same,SPOT peptide array binding signal intensity,[20],133
same,SPOT peptide array binding signal intensity,[21],21.5
same,SPOT peptide array binding signal intensity,[22],40
same,SPOT peptide array binding signal intensity,[23],58.8
same,SPOT peptide array binding signal intensity,[24],11.5
same,SPOT peptide array binding signal intensity,[25],1540
same,SPOT peptide array binding signal intensity,[26],0.5
same,SPOT peptide array binding signal intensity,[27],47.5
same,SPOT peptide array binding signal intensity,[28],0.5
same,SPOT peptide array binding signal intensity,[29],130
same,SPOT peptide array binding signal intensity,[30],≤ 0
same,SPOT peptide array binding signal intensity,[31],3410
same,SPOT peptide array binding signal intensity,[32],19.3
same,SPOT peptide array binding signal intensity,[33],28.2
same,SPOT peptide array binding signal intensity,[34],608
same,SPOT peptide array binding signal intensity,[35],133
same,SPOT peptide array binding signal intensity,[36],≤ 0
same,SPOT peptide array binding signal intensity,[37],97
same,SPOT peptide array binding signal intensity,[38],16.5
same,SPOT peptide array binding signal intensity,[39],22.5
same,SPOT peptide array binding signal intensity,[40],11.5
same,SPOT peptide array binding signal intensity,[41],29.5
same,SPOT peptide array binding signal intensity,[42],57.5
same,SPOT peptide array binding signal intensity,[43],731
same,SPOT peptide array binding signal intensity,[44],3.5
same,SPOT peptide array binding signal intensity,[45],2020
same,SPOT peptide array binding signal intensity,[46],2
same,SPOT peptide array binding signal intensity,[47],≤ 0
same,SPOT peptide array binding signal intensity,[48],272
same,SPOT peptide array binding signal intensity,[49],8
same,SPOT peptide array binding signal intensity,[50],≤ 0
same,SPOT peptide array binding signal intensity,[51],1
same,SPOT peptide array binding signal intensity,[52],1320
same,SPOT peptide array binding signal intensity,[53],1
same,SPOT peptide array binding signal intensity,[54],48.5
same,SPOT peptide array binding signal intensity,[55],1070
same,SPOT peptide array binding signal intensity,[56],337
same,SPOT peptide array binding signal intensity,[57],0.5
same,SPOT peptide array binding signal intensity,[58],508
same,SPOT peptide array binding signal intensity,[59],1
same,SPOT peptide array binding signal intensity,[60],106
same,SPOT peptide array binding signal intensity,[61],≤ 0
same,SPOT peptide array binding signal intensity,[62],2
same,SPOT peptide array binding signal intensity,[63],148
same,SPOT peptide array binding signal intensity,[64],3.5
same,SPOT peptide array binding signal intensity,[65],504
same,SPOT peptide array binding signal intensity,[66],598
same,SPOT peptide array binding signal intensity,[67],3
same,SPOT peptide array binding signal intensity,[68],135
same,SPOT peptide array binding signal intensity,[69],≤ 0
same,SPOT peptide array binding signal intensity,[70],350
same,SPOT peptide array binding signal intensity,[71],7
same,SPOT peptide array binding signal intensity,[72],6.33
same,SPOT peptide array binding signal intensity,[73],5
same,SPOT peptide array binding signal intensity,[74],4.5
IFLRISINFPLNYPN,SPOT peptide array binding signal intensity,[1],76
same,SPOT peptide array binding signal intensity,[2],233
same,SPOT peptide array binding signal intensity,[3],952
same,SPOT peptide array binding signal intensity,[4],1120
same,SPOT peptide array binding signal intensity,[5],412
same,SPOT peptide array binding signal intensity,[6],52.5
same,SPOT peptide array binding signal intensity,[7],4330
same,SPOT peptide array binding signal intensity,[8],218
same,SPOT peptide array binding signal intensity,[9],2460
same,SPOT peptide array binding signal intensity,[10],68.8
same,SPOT peptide array binding signal intensity,[11],2440
same,SPOT peptide array binding signal intensity,[12],29.5
same,SPOT peptide array binding signal intensity,[13],1630
same,SPOT peptide array binding signal intensity,[14],162
same,SPOT peptide array binding signal intensity,[15],2150
same,SPOT peptide array binding signal intensity,[16],74.2
same,SPOT peptide array binding signal intensity,[17],73.9
same,SPOT peptide array binding signal intensity,[18],448
same,SPOT peptide array binding signal intensity,[19],305
same,SPOT peptide array binding signal intensity,[20],487
same,SPOT peptide array binding signal intensity,[21],666
same,SPOT peptide array binding signal intensity,[22],1170
same,SPOT peptide array binding signal intensity,[23],821
same,SPOT peptide array binding signal intensity,[24],107
same,SPOT peptide array binding signal intensity,[25],7820
same,SPOT peptide array binding signal intensity,[26],1.25
same,SPOT peptide array binding signal intensity,[27],1570
same,SPOT peptide array binding signal intensity,[28],63.5
same,SPOT peptide array binding signal intensity,[29],477
same,SPOT peptide array binding signal intensity,[30],156
